Assay results taken from PMC13494018.
Unmarked numbers belong to inactive results. How the calls were made is not given here.

The binders below were run against CD276, Q5ZPR3.
Sequence of CD276, Q5ZPR3 (Q5ZPR3 whole entry): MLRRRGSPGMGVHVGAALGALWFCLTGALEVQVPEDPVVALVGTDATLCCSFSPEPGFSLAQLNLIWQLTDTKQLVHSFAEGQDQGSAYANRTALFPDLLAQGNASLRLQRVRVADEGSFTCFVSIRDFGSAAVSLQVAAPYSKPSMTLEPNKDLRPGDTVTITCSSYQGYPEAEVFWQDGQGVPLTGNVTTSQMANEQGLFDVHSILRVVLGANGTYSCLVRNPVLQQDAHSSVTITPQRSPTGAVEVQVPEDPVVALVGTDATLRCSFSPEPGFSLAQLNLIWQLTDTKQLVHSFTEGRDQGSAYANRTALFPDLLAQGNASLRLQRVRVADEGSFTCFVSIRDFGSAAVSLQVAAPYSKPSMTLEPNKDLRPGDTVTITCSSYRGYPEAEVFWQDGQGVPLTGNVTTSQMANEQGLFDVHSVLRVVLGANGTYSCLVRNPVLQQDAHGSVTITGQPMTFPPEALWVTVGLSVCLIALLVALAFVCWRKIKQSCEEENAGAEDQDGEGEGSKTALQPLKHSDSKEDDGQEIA

| Binder | binding in a display sort |
| --- | --- |
| design_617_b3fadc1d-0db4-4da8-8433-818493aa2ab2_1373_dldesign_0_cycle1_af2pred (protein) DAALRFAEAQLRRIERLAAEIIALGGPAWAPEAEALVAEAREALELIKTDPGAGMALLIETIERAYALLAEVRAAAA | not found |
| design_617_b3fadc1d-0db4-4da8-8433-818493aa2ab2_943_dldesign_0_cycle1_af2pred (protein) AEAAQEAAVADMEKAAAIAKKYAELFPSTADALIKAAEDALAAVKANKETAAETAKAGLKALNATIAAAMRQALADSAA | not found |
| design_617_b3fadc1d-0db4-4da8-8433-818493aa2ab2_49_dldesign_0_cycle1_af2pred (protein) SKLSEEAKKKAEEYLKKAEEAYKLAKEDPAAGQAKLSEILTKAMEAQTEFYKKDPSNKEALDYLNKTIQTITKYLVEAAKL | not found |
| design_617_b3fadc1d-0db4-4da8-8433-818493aa2ab2_734_dldesign_0_cycle1_af2pred (protein) MAEEIIREATRVATEAARLAVKYGNEVANKALALAVEAMELAASGENAEEAKKKLEEAKKLLEEAKKIAKEKE | not found |
| design_616_e8336982-fa4d-4d7c-b06f-9007953e1994_2432_dldesign_0_cycle1_af2pred (protein) NQTKSLAQGAIAMAEAIAEELRRLGDEESAKKVEEMAKEAKKLIEEGKYEEALKVATEGVAYGAERVAALR | not found |
| design_617_b3fadc1d-0db4-4da8-8433-818493aa2ab2_522_dldesign_0_cycle1_af2pred (protein) ADPAQASQQALNAAKAAIKSAARAAKAGNLEDAKKLAEVAADLIAQASPEQAAEALKVAKEEAAEVPEIAEYMISKAEAALAQAKARA | not found |
| design_617_b3fadc1d-0db4-4da8-8433-818493aa2ab2_1083_dldesign_0_cycle1_af2pred (protein) GDPEASKEALEYAKKAEELVKKAEELKDNPELAKKLIEEAKKHIHLALAEAGKAYPEVAQKVLTTVEKVLEKIKEL | not found |
| design_617_b3fadc1d-0db4-4da8-8433-818493aa2ab2_1106_dldesign_0_cycle1_af2pred (protein) GARARMEASIAQARELAAAAVAQAAAVDPAAAAAAAAALDALLAAAEAALAAGDYDAAAAAINAAVTLAIKWMQAAAAA | not found |
| design_617_b3fadc1d-0db4-4da8-8433-818493aa2ab2_636_dldesign_0_cycle1_af2pred (protein) TATLKEILAKVEKALELLKNASPETLNQALSLLTQAWALANKVDPAVAAAINAAIAALVDGMAKGVEVASKEGSAAAEKAIAAVKAAI | not found |
| design_617_b3fadc1d-0db4-4da8-8433-818493aa2ab2_224_dldesign_0_cycle1_af2pred (protein) AEAQALLDQAKAYLAQGTALFQSDPSLSSQALQQFGLAYIYASRAAALATAAGDTATADAAKAVQDQALANMQAIAAS | not found |
| design_616_e8336982-fa4d-4d7c-b06f-9007953e1994_2365_dldesign_0_cycle1_af2pred (protein) DVGAATVAAVNATAAAALAAVKEAAKLSPEEAKAATGAALAALADTVGQANKAALAHPEHSAQIVGTGVDALAAVQAAADEAIAKAKA | not found |
| design_616_e8336982-fa4d-4d7c-b06f-9007953e1994_2162_dldesign_0_cycle1_af2pred (protein) MLTPEQLQASINAIKAATRKAVEMARAGNEESAEKLLEVARDIAEALLKTDPEAGKEALKIVEEGEEEARKAAEEVRA | binds (active) |
| design_617_b3fadc1d-0db4-4da8-8433-818493aa2ab2_145_dldesign_0_cycle1_af2pred (protein) LQETADKAIEAANKLAELDPEVGDALKTAAETALAQGNEAQARAVKNMAESAYKYFSAKAEAAKAAAEAAA | not found |
| design_617_b3fadc1d-0db4-4da8-8433-818493aa2ab2_588_dldesign_0_cycle1_af2pred (protein) AAAEAAKLQAERDALIKKALEAIEEASALAKELGNQEALALVHKSLTLIAKSLGADAETGLKLAKEALKAAEAALALLKKA | not found |
| design_617_b3fadc1d-0db4-4da8-8433-818493aa2ab2_1003_dldesign_0_cycle1_af2pred (protein) KAAALHAIKVAETLLKKAKEFLEKGKEEGPEYYKMAYATAQSAILVAQGAVEVAKKVSKKLYKKAKKLLEEAKKLAEEAKKLAE | not found |
| design_616_e8336982-fa4d-4d7c-b06f-9007953e1994_1969_dldesign_0_cycle1_af2pred (protein) GEEEKEKKKERFEEILKKAIEGKATKEEIEQAALDGVAYDGGEAVLALLKAYAEAKDPEVRKYLAQALALAARLTAAKLRA | not found |
| design_616_e8336982-fa4d-4d7c-b06f-9007953e1994_1901_dldesign_0_cycle1_af2pred (protein) AAAARAAAAALAAEAIAAAAAAVAADPAAAAIIHAQAERARGGDAATAVRAAQAAGVLAAVLAGDEALAAAVTRRAAALLAA | not found |
| design_616_e8336982-fa4d-4d7c-b06f-9007953e1994_2036_dldesign_0_cycle1_af2pred (protein) GAEELAAEARKAYNEMLELLEKAKETGKTEEYVKKAAEIGRANPIAGQMAMNTVAARDPELAAKLRKAMA | not found |
| design_617_b3fadc1d-0db4-4da8-8433-818493aa2ab2_797_dldesign_0_cycle1_af2pred (protein) AEELAEEAKKYIEEARKKVTELYNEAGATELAEEANEKLESAREIVESGREHPELLPAAVAFARSVADAQLRKAESLV | not found |

| Binder | binding in a display sort |
| --- | --- |
| design_617_b3fadc1d-0db4-4da8-8433-818493aa2ab2_655_dldesign_0_cycle1_af2pred (protein) AEEEERLRRQAEGLYELTKAVAEYLAKNPAAAEQAKALKEKAEKAFEEGMKEHPAEAIRRLQAVLNEASRAAIAASA | not found |
| design_616_e8336982-fa4d-4d7c-b06f-9007953e1994_2198_dldesign_0_cycle1_af2pred (protein) MEEERRKKAEELLEKATKELKAMQAQAEALAKAGDIGAATQLVVDAARYGAEVTREAEKIDPEVAEKMAEVTNKIIAAALKALTAYAA | not found |
| design_616_e8336982-fa4d-4d7c-b06f-9007953e1994_2209_dldesign_0_cycle1_af2pred (protein) NAEAGKYLEEALKLAAEAQKAAAANPAVAPEVIAQASRLVAEAAKAALAGDTKAAKEYLEKMKELRDAAKAALAAA | not found |
| design_617_b3fadc1d-0db4-4da8-8433-818493aa2ab2_1608_dldesign_0_cycle1_af2pred (protein) SEAERIAKAAKEMIEQQKKAGVEGSPVSAEISAKNMEANAKAHSKAIIAADPKTGKKLAKEVKKYAEEAKKEVEEAAKKKLAA | not found |
| design_617_b3fadc1d-0db4-4da8-8433-818493aa2ab2_1042_dldesign_0_cycle1_af2pred (protein) MSAAEIIREALKLLKEAAKAAATDPAKAKELADKAIALGKENQGAALLLSNTARNLAATATPEEAAFLLEVAERARAVAEAL | not found |
| design_616_e8336982-fa4d-4d7c-b06f-9007953e1994_2151_dldesign_0_cycle1_af2pred (protein) GAAAAAEETAKKVAKYLVKGDAEEAAKEALKGHTKNQAQHIVLRAANLAAKETGKSQSIYAKAAEAIALIEA | not found |
| design_616_e8336982-fa4d-4d7c-b06f-9007953e1994_2109_dldesign_0_cycle1_af2pred (protein) AAAAQAAAADAALAAATSMLEKAKEMAATNPESAKKAATVAVDLANYAIALPAATPEQKAQAQKIKEEAEALIASL | not found |
| design_617_b3fadc1d-0db4-4da8-8433-818493aa2ab2_1433_dldesign_0_cycle1_af2pred (protein) GVAEQAIRGLARNTVAAIEAGTLTEEGLEKALELIRGIGEAAGPAARAVAEEAIERVREAWERRKRAEAEAAAA | not found |
| design_617_b3fadc1d-0db4-4da8-8433-818493aa2ab2_977_dldesign_0_cycle1_af2pred (protein) AQAVQEKAAKALATASEVAEKDQSLVPEATEAMNKASQGVALVVAGNTEEGQKLVEEALKTAEKLKKKLE | not found |
| design_617_b3fadc1d-0db4-4da8-8433-818493aa2ab2_206_dldesign_0_cycle1_af2pred (protein) ADALTKKTAEAIYQQVKKRAEELLKKAKEGTPELAKELAKELKKIAEANAKALSSLGPLGEEYAKKVKEYAEKVIKEIEKII | not found |
| design_617_b3fadc1d-0db4-4da8-8433-818493aa2ab2_1296_dldesign_0_cycle1_af2pred (protein) DGEKIQEVLDKAKELYKIAKEIEKKNPEYGKEILKLVQEALSLIAKGNAEEAMKKMEEAEKYAEEVKKKLKEEE | not found |
| design_617_b3fadc1d-0db4-4da8-8433-818493aa2ab2_836_dldesign_0_cycle1_af2pred (protein) VTPEEAKKRVEELVEEAIKLAEKADPAEAEKIRKTYETEGPLAAAAVIWAIGNRFAEKPETKEIGERLRELAIEAIRLLLAAAAA | not found |
| design_617_b3fadc1d-0db4-4da8-8433-818493aa2ab2_1384_dldesign_0_cycle1_af2pred (protein) MEELMEKVKSLGQAAIVAATAAKSAAAAGNTDAARVLLAQARRWLEEAGEAAEKAGEEAKEVYEEVRKVVEAEIAAAEAAIAAA | not found |
| design_617_b3fadc1d-0db4-4da8-8433-818493aa2ab2_1081_dldesign_0_cycle1_af2pred (protein) GEEAAKKAQELVEKIKKLAKEIAAGTAEQAAKLLEEALKYAKEAYKLAAKADPETAAKLSAAANEELAKANRAAIALQRA | not found |
| design_616_e8336982-fa4d-4d7c-b06f-9007953e1994_2287_dldesign_0_cycle1_af2pred (protein) TPEQLKQAAKQALAAAKALVKNAKQASLEDAKKLAEVAKDLTENAIKAAAKAGPEAEKEAKAKAEEIKKAAEEAIAAKEA | not found |
| design_617_b3fadc1d-0db4-4da8-8433-818493aa2ab2_820_dldesign_0_cycle1_af2pred (protein) AEGKALVEQAKALAAQGAAHPQHAAAVAGTLANIGKYLAKLGPEYAKAAADVLNAFAKAVPSVAAQAKAAAAELEKLAKEA | not found |
| design_617_b3fadc1d-0db4-4da8-8433-818493aa2ab2_944_dldesign_0_cycle1_af2pred (protein) AEAAAIEQLNTAVEIIESAAKAGERFARAAAGLFITLARQYADVVPKETLTALAERATAAAAPVPAVAERLAAALQEVIEA | not found |
| design_617_b3fadc1d-0db4-4da8-8433-818493aa2ab2_1528_dldesign_0_cycle1_af2pred (protein) AQAVLQAASEAMVEAARVGSRASPEDRARLRALLAATSTAAIAAARGDGQAALDQAAALAAELTAAVEAVKARA | not found |
| design_617_b3fadc1d-0db4-4da8-8433-818493aa2ab2_117_dldesign_0_cycle1_af2pred (protein) AEKDEEAKKLVEKAKELAEAGLQTAQATGNVALAQAAANMAKALAKEAIRLAEDEKVKEEAKKEAKQAEKALKQAKA | not found |
